Screening results (PubChem)
HT1080 IDH1KD tx – HT-1080 IDH1 knockdown cell toxicity (counter line); Potency, µM (series often up to 46.1 µM), most hits filed as cytotoxic; AID 686971; actives 2% (n = 360,000); HT-1080 IDH1 knockdown viability, ATP luminescence, 48 h
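% activity derives from luminescence (CellTiter-Glo), normalised to DMSO and no-cell wells. HT-1080-IDH1KD cells, 750/well, had 48 h compound exposure at 37 °C.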
DT40 TDP1 CPT – growth inhibition of DT40 Tdp1-/-;hTDP1 cells with camptothecin (screen for TDP1 inhibitors); chicken DT40 Tdp1-/-;hTDP1 cells + 20 nM CPT, ATP luminescence, 48 h; Potency, µM (doses to about 46.2 µM), hits mostly inhibitors; actives 12% (n = 420,000); AID 686979; note: nearly all actives have a fitted effect of over 55% in size
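Chicken DT40 Tdp1-/- cells stably complemented with human TDP1 were seeded at 400 cells/well in medium containing 20 nM camptothecin, exposed to pin-transferred compounds, and grown at 37 °C for at least 48 hr. Viability was read as ATP luminescence.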
TDP1 cell noCPT – qHTS for Inhibitors of human tyrosyl-DNA phosphodiesterase 1 (TDP1): qHTS in cells in absence of CPT | DT40 Tdp1-/- hTDP1 cells, no CPT, ATP luminescence, 48 h | Potency, µM (highest dose often 46.2 µM), hits mostly inhibitors | actives 15% (n = 420,000) | AID 686978, 2013; note: nearly all actives have a fitted effect of over 55% in size
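Readout: luminescence from CellTiter-Glo after 30 min in the dark at RT. Cells: DT40 Tdp1-/- with stable hTDP1, 400/well. Exposure: compounds alone, ≥48 hr, 37 °C.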
IL1B secr inh – inhibitors of inflammasome signaling (IL-1 beta secretion) | THP-1 LPS/ATP IL-1B secretion, AlphaLISA, 16 h; active compounds read low | activity change, % at 57.5 µM | actives 4.7% (n = 360,000) | AID 743279; in the data active = activity change below about -50%; inconclusive = mostly about -30% to -49%
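Secreted IL-1B measured by AlphaLISA bead assay after 16 h compound exposure of THP-1 cells; compounds (final up to 57.5 uM) added 1 h before LPS (250 ng/mL) and ATP (1.25 mM) stimulation; lower signal means less secretion.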
HT1080NT lethal – kills 2HG-producing HT-1080-NT fibrosarcoma cells. HT-1080-NT fibrosarcoma viability, CellTiter-Glo ATP luminescence, 48 h. AID 686970. actives 1.6% (n = 360,000). Potency, µM (doses to about 46.1 µM), usual class: cytotoxic;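 note: NT is the 2HG producing partner of a matched IDH1 knockdown line; nearly all actives have a fitted effect of over 55% in size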
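HT-1080-NT fibrosarcoma cells (2HG-overproducing), 750 cells/well in RPMI with 5% FBS, dosed after 2 h and incubated 48 h at 37C. CellTiter-Glo luminescence normalized to DMSO and no-cell wells; concentration-response curves fitted and classed.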
Hits are given with their value; i = inactive; ? = inconclusive; nt = no result given; ! = not active in a repeat. Hits are enriched below; roughly 19% of the tested compounds scored in any of these assays. Unless noted, calls come from the whole dose curve; as a rule, active = well fitted curve in the direction sought with a large enough effect; inconclusive = small, poorly fitted or top-dose-only effect, or another doubt; inactive = no such curve, though single readings can be large; an effect the other way counts as inactive or inconclusive.

SMILES	HT1080 IDH1KD tx	DT40 TDP1 CPT	TDP1 cell noCPT	IL1B secr inh	HT1080NT lethal
CN(C(=O)c1ccc(NC(=O)Cc2ccc(NC(=O)C3CCN(S(=O)(=O)c4cccc([N+](=O)[O-])c4)CC3)cc2)cc1)C1CCCC1	i	?	?	i	i
CC1CCCN(S(=O)(=O)c2ccc(C(=O)Nc3ccccc3-c3nc4ccccc4[nH]3)cc2)C1 (configuration not stated)	i	18.4µM	10.3µM	i	i
Cc1c(Cl)cccc1-c1ccc(CNCCSc2nnnn2-c2ccccc2)o1	nt	i	i	nt	nt
NC(=O)c1ccsc1NC(=O)Cc1ccc([N+](=O)[O-])cc1	i	i	i	i	i
COc1cccc(Sc2nc(-c3ccccc3)ncc2S(C)(=O)=O)c1	i	i	i	i	i
O=C(c1ccccc1)c1sc(N2CCOCC2)nc1-c1ccccc1	i	?	?	?	i
O=c1c(-c2cc(-c3ccc(F)cc3)nc3c2COc2ccc(Cl)cc2-3)coc2ccc(F)cc12	nt	i	i	nt	nt
CC(C)(C)OC(=O)[C@H](Cc1ccccc1)NC(=O)c1nc[nH]c1C(=O)N[C@@H](CCCCN)C(=O)OC(C)(C)C	i	?	16µM	i	i
COc1ccc(-c2nc(-c3ccc(NC(=O)c4ccc(Br)o4)cc3)no2)cc1OC	?	18.4µM	6.51µM	i	?
Cc1ccccc1NC(=O)N1CCN(c2ncccn2)CC1	i	i	i	i	i
C=CC[C@H](CC(=O)N[C@H](CO)Cc1ccccc1)C(=O)N[C@@H](COC(=O)[C@@H](CC=C)Cc1ccc(F)cc1)Cc1c[nH]c2ccccc12	i	?	?	i	i
COCCCN(C(C)=O)c1nc(-c2ccc(OC)cc2)cs1	i	15µM	?	i	i
CC1C(=O)N2CCCc3cc(NC(=O)c4ccccc4C(F)(F)F)cc1c32 (configuration not stated)	i	i	i	i	i
CC(C)[C@H](NC(=O)OC(C)(C)C)c1cc(C(=O)NCCc2c[nH]c3ccccc23)c(N)s1	i	16.4µM	20.6µM	i	i
COc1ccc(S(=O)(=O)N2CCCCCC2)cc1C(=O)Nc1ccc(C)cn1	i	i	?	i	i
O=C(NC1CCCCC1)c1cc([N+](=O)[O-])[nH]n1	i	?	18µM	i	i
CN1CCN(c2ccccc2NC(=O)c2ccc(N3CCCCC3)c([N+](=O)[O-])c2)CC1	i	11.6µM	11.6µM	-63.3	i
CC[C@H](C)Cc1cn([C@@H](CCCN=C(N)N)C(=O)NCCCCCCCCCCC(=O)N2CCNCC2)nn1	i	?	i	i	i
C=CCn1c(=O)/c(=C/c2ccc(F)cc2)s/c1=C(\C#N)c1nnc2n1CCCCC2	i	23µM	16µM	-67	i
O=S(=O)(Nc1ncnc2sc3c(c12)CCC3)c1ccc(Cl)s1	i	?	13µM	i	i
CC(C)CNC(=O)C1C(=O)Nc2ccccc2C(=O)N1C1CCCCC1 (configuration not stated)	i	i	i	i	i
Cc1cc(C)nc(/N=C(\N)Nc2ccc(C)c([N+](=O)[O-])c2)n1	i	10.3µM	13µM	-111.5	i
COCC1CCN(C(=O)c2cc(COc3ccc4c(c3)CCCC4)on2)C1 (configuration not stated)	i	?	i	-62	i
CCn1c(SC(C)C(=O)NCC2CCCO2)nc2scc(-c3ccccc3)c2c1=O (configuration not stated)	i	18.4µM	?	i	i
Cc1onc(-c2ccccc2)c1C(=O)OCCOc1ccccc1F	i	?	?	i	i
SMILES	HT1080 IDH1KD tx	DT40 TDP1 CPT	TDP1 cell noCPT	IL1B secr inh	HT1080NT lethal
Cc1ccc(CNC(=O)C2CCCN(c3ncnc4c3nc3n4CCCCC3)C2)cc1 (configuration not stated)	i	?	9.2µM	i	i
CC(=O)SC[C@@H](Cc1ccccc1)C(=O)NCC(=O)OCc1ccccc1	nt	i	i	nt	nt
CCOc1ccccc1NC(=O)CN1CCC(C(=O)c2ccc(F)cc2)CC1	i	21µM	26µM	i	i
COc1ccc(-c2ccc(/C=N/NC(=O)c3cccnc3)o2)c([N+](=O)[O-])c1	i	?	16.4µM	i	i
Cc1ccc(C)c(N2CCN(S(=O)(=O)c3csc(C(N)=O)c3)CC2)c1	i	16µM!	?	i	i
O=C(N/N=C/c1ccco1)c1ccc(N2CCCC2=O)cc1	i	i	?	i	i
CCOc1ccc(C(=O)/C=C/c2ccc(SC)cc2)cc1	?	?	?	i	i
CC(C)C[C@@H]1CN=C(N)N1C[C@@H]1CCCN1C[C@H](C)N1C[C@@H](Cc2ccccc2)N(CCc2ccc(Cl)c(Cl)c2)C1=N	i	18µM	?	i	i
Cc1ccccc1OCC(=O)N=Nc1c(O)n(C)c2ccccc12	i	?	i	i	i
CSc1nnc2c(n1)OC(c1cccc(O)c1Cl)Nc1ccccc1-2 (configuration not stated)	nt	i	?	nt	nt
Cc1cc(C)nc(/N=C(\N)Nc2ccc(OCCC(C)C)cc2)n1	23.1µM	9.2µM	11.6µM	-97.9	14.6µM
COc1ccc(CCN2CC(C(=O)Nc3cc(S(C)(=O)=O)ccc3Cl)CC2=O)cc1OC (configuration not stated)	i	i	i	i	i
CC(C)CCSc1cc(NCCO)c([N+](=O)[O-])c2nonc12	18.4µM	?	?	i	?
O=C1c2cc([N+](=O)[O-])ccc2-c2cc(Br)c(N=C(NO)C(F)(F)F)cc21	i	i	?	-101	i
Cc1cc(C)cc(NC(=O)Nc2ccc(N3CCCCC3)cc2)c1	?	?	?	i	?
Cc1noc(C)c1COc1ccccc1C(=O)N1CCN(S(=O)(=O)c2ccccc2F)CC1	i	?	i	i	i
CC1=C(C(=O)OC(C)C)C(C)C(C(=O)OC(C)C)=C(C)N1	i	11µM	?	?	i
Cc1cccc(C)c1NC(=O)C(c1ccccc1F)n1c(=O)c(-c2cc3ccccc3[nH]2)nc2ccccc21 (configuration not stated)	?	?	?	i	?
COc1ccccc1CNC(=O)Nc1nc(C(N)Cc2ccc(Cl)cc2)cs1 (configuration not stated)	21µM	?	?	i	15µM
O=C(NCCC1=CCCCC1)C1CCN(S(=O)(=O)c2ccccc2C(F)(F)F)CC1	i	?	?	i	i
CN(C)c1ccnc2c[cH-]cc12.[Fe].c1ccc(-[c-]2[c-](-c3ccccc3)[c-](-c3ccccc3)[c-](-c3ccccc3)[c-]2-c2ccccc2)cc1 (configuration not stated)	i	5.17µM	3.66µM	i	i
CCNC(=S)/N=C(/Nc1ccccc1)Nc1nc(C)cc(C)n1	i	?	?	nt	i
COc1ccc(NC(=O)C(C)N2CCN(C)CC2)cc1 (configuration not stated)	i	i	i	i	i
CSc1nc2ccc(NC(=O)c3nn(C(C)C)c(=O)c4ccccc34)cc2s1	i	18µM	?	-52	i
CCOc1ccccc1C1CC(=O)Nc2cc3c(cc21)OCCO3 (configuration not stated)	4.1µM	1µM	0.52µM	i	?
OCCN1CCN(c2nc(N3CCCCC3)nc(N3CCCCC3)n2)CC1	i	?	18µM	i	i
CN1CCN(c2ccc(C(=O)c3ccccc3)cc2[N+](=O)[O-])CC1	i	i	?	-53.3	i
CCN(CC)C(=O)CN1CCN(Cc2ccc3c(c2)OCO3)CC1	i	i	i	i	i
O=C(NN=Cc1ccccc1Cl)c1cccc2ccccc12	i	i	?	i	i
